Screening data (PubChem BioAssay)
uPA surface inh: inhibitors of cell surface uPA generation. Potency, µM (doses to about 38.3 µM), inactives show at the highest dose activity change, negative = inhibition, actives largely listed as inhibitors. AID 540303. 330,000 compounds, 0.31% hits. cell surface uPA generation assay, qHTS; active = well fitted inhibition curve with a large enough effect; inconclusive = small, poorly fitted or top-dose-only effect; inactive = no such curve, though single readings can be large or run the other way; tested in mouse RAW 264.7 cells; also: potency is read from the fitted curve at half-maximal effect; % is scaled to controls: 0 for no effect and ±100 for the full control effect; nearly all actives have a fitted effect of over 55% in size
12-LOX inh: blocks human arachidonate 12S-lipoxygenase; purified 12hLO, xylenol orange hydroperoxide absorbance; Potency, µM (series often up to 108 µM), for the others: at the top dose activity change, negative = inhibition, most hits filed as inhibitors; 580,000 compounds, 1.1% hits; also: potency is read from the fitted curve at half-maximal effect; % is scaled to controls: 0 for no effect and ±100 for the full control effect
Target sequence (P18054 whole entry, looked up): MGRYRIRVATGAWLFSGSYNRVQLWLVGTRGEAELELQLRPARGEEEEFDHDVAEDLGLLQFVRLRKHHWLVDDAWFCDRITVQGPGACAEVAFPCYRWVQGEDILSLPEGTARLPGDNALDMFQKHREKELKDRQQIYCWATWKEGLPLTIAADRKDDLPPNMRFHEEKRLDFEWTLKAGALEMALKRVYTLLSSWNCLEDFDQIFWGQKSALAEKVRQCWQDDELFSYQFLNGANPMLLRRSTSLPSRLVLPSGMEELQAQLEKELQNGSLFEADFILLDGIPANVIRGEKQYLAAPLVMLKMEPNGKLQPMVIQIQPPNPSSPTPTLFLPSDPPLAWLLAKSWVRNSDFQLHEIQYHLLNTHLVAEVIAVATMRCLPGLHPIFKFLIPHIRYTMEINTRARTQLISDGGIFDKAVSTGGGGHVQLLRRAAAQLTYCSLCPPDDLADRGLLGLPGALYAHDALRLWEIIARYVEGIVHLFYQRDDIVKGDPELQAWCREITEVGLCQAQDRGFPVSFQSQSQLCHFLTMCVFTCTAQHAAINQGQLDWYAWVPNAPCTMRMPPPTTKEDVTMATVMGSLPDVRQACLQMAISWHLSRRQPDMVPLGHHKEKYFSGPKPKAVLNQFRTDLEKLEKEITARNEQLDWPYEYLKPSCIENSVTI
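Purified human 12hLO at 150 nM in 25 mM Hepes, 0.01% Triton X-100, pH 7.0, preincubated 15 min at room temperature with compound. Reaction started with 40 uM arachidonic acid, 30 min at room temperature. Hydroperoxide measured by Fe-xylenol orange, 573/405 nm absorbance ratio.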
a7 integrin act: integrin-mediated muscular dystrophy alleviation activation; Potency, µM (titrated, usually from 38.3 µM), for inactives: at the highest dose activation, hits mostly activators; alpha7betagal myoblasts, beta-gal FDG fluorescence, 48 h; 350,000 compounds, 0.064% hits;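 also: potency is read from the fitted curve at half-maximal effect; 100% = response of the positive control SU9516; nearly all actives have a fitted effect of over 60% in size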
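Alpha7betagal+/- myoblasts (passage 13) were plated 16-24 hr, then exposed to compounds (1:260 dilution of DMSO stock) for 48 hours at 37C. After MPER lysis, β-galactosidase reporter activity was read as FDG fluorescence (ex 480/em 540) after 30 minutes.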
Nrf2 activator: activates Nrf2 signaling. AREc32 ARE-luciferase reporter (MCF7-derived line), luminescence, 24 h. Potency, µM (doses to about 46.1 µM), without a hit: top-dose activation, most hits filed as activators. 410,000 compounds, 0.31% hits. AID 624171; also: potency is read from the fitted curve at half-maximal effect; % of control where 0% means no effect; nearly all actives have a fitted effect of over 65% in size
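Quantitative high-throughput format: AREc32 reporter cells, 1000 per well, received compound by pin transfer and were incubated 24 hr at 37 deg C, 5% CO2, before Steady-Glo luminescence detection.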
IL2 activator: activators of IL-2. IL-2 activation reporter assay, cell-based qHTS; stimulated with anti-CD3/CD4/CD28 beads; in transgenic mouse T cells. activation, % (series mostly up to about 46 µM). 360,000 compounds, 0.065% hits; in the data active = activation above about 50%; inconclusive = mostly about 30% to 49%; also: 0% is about no effect
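Quantitative HTS in unstimulated transgenic mouse T cells, with memory T cells as non-tolerant control and PMA/ionomycin as tolerance-bypass control. Compound pretreatment lasted 60 minutes before 18 h bead stimulation; EGFP/DsRed fluorescence read.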
* marks the source's active call; other numbers are inactive results; [ ] = dose if it differs, or a comment. The list is not random: actives were taken first. Their share in the collection is about 1.5%. Unless noted, calls follow the shape of the dose curve; as a rule, active = well fitted curve in the direction sought with a large enough effect; inconclusive = small, poorly fitted or top-dose-only effect, or another doubt; inactive = no such curve, though single readings can be large; an effect the other way counts as inactive or inconclusive.

What do the screens show for `Cc1cc(N)cc(-c2nc3cc(C(C)C)ccc3o2)c1O`?
12-LOX inh: -7%

What do the screens show for `COCc1ccc2c(c1)c(OC(C)(C)C(=O)Nc1ccn(C)n1)nn2Cc1ccccc1`?
12-LOX inh: -5%[176 µM]

What do the screens show for `Cc1ccc(/C=N/Nc2ccc(S(=O)(=O)Nc3ccccc3C(=O)O)cc2[N+](=O)[O-])o1`?
12-LOX inh: 14µM*

What do the screens show for `CC(Sc1ncccn1)C(=O)NC(c1ccccc1)c1ccccc1` (configuration not stated)?
12-LOX inh: 64%

How did CCOCCOC(=O)c1[nH]c2c(c1C)C(=O)CC(c1ccc(OC)c(OC)c1)C2 (configuration not stated) do in these assays?
uPA surface inh: -2%; 12-LOX inh: -3%; a7 integrin act: -35%; Nrf2 activator: 2%; IL2 activator: -1

What do the screens show for `COc1ccc(C(=O)NC(=S)Nc2ccc(CN3CCOCC3)cc2)cc1OC`?
uPA surface inh: 15%; 12-LOX inh: 0%; a7 integrin act: 1%; Nrf2 activator: 0%; IL2 activator: 1

How did CCC(C)(C)c1ccc2c(C(=O)N3C[C@H](N)C[C@H]3C(=O)NC)csc2c1 do in these assays?
12-LOX inh: 13µM*

How did COc1cc(/C=C(\CC(=O)O)c2nc3ccccc3s2)cc(OC)c1O do in these assays?
uPA surface inh: -3%; 12-LOX inh: 35µM*; a7 integrin act: 18%; Nrf2 activator: 11%; IL2 activator: 5

How did O=C(Nc1cccc([N+](=O)[O-])c1)c1ccncc1 do in these assays?
uPA surface inh: 8%; 12-LOX inh: 10%; a7 integrin act: 0%; Nrf2 activator: 11µM*; IL2 activator: -1

How did CC(C)Nc1ncnc2c1cnn2-c1ccc(Cl)cc1 do in these assays?
uPA surface inh: 13µM*; 12-LOX inh: 6%[57.4 µM]; a7 integrin act: 6%; Nrf2 activator: -2%; IL2 activator: -1

How did CC1CCC/C(=N/NC(=S)Nc2ccccc2)C1 (configuration not stated) do in these assays?
12-LOX inh: 28µM*

How did CCOc1cc(COC(=O)c2cccc(S(=O)(=O)N3CCOCC3)c2)ccc1OC(F)F do in these assays?
12-LOX inh: -20%

What do the screens show for `Cc1ccc(-c2nn(-c3cccc(F)c3)cc2CN2CCN(c3ccccn3)CC2)o1`?
uPA surface inh: -3%; 12-LOX inh: 8.9µM*; a7 integrin act: 5%; Nrf2 activator: 4%; IL2 activator: 0

Results for O=S(=O)(c1ccccc1)c1nc(Nc2cccc(O)c2)sc1Cl ?
uPA surface inh: -3%; 12-LOX inh: 35µM*; a7 integrin act: -4%; Nrf2 activator: 5%; IL2 activator: 1

What do the screens show for `Oc1cccc2ccc(/C=C/c3ccccc3Br)nc12`?
uPA surface inh: -4%; 12-LOX inh: 1%; a7 integrin act: -55%; Nrf2 activator: 10µM*; IL2 activator: -1

What do the screens show for `COc1cc(OC)cc(C(=O)/C(=C\c2ccncc2)c2nc3ccccc3o2)c1`?
12-LOX inh: 28µM*

Results for CC(=O)N1CCN(Cc2ccc(F)c(C(F)(F)F)c2)CC(O)C1 (configuration not stated) ?
12-LOX inh: 4%

How did O=Cc1ccc(-c2nc3ccccc3s2)o1 do in these assays?
uPA surface inh: -8%; 12-LOX inh: -2%; a7 integrin act: 8%; Nrf2 activator: 5%; IL2 activator: 1

How did Cc1cc(C)c2c(=O)n(CC(=O)Nc3ccc(Br)c(C)c3)sc2n1 do in these assays?
uPA surface inh: 3%; 12-LOX inh: -106%; a7 integrin act: -60%; Nrf2 activator: 0%; IL2 activator: -1
